# Results: PubChem BioAssay (NCATS)
# Several values for one entry are separate records, joined by “and”; a condition that tells them apart may be missing. Identical values can stand only once. Inconclusive results are not listed. Where a call stands in place of a potency, no number is given. Where a structure was tested more than once in an assay, its records may differ in their call. Activity calls are given as the source filed them. The call rests on the fitted dose curve; in most records, active means well fitted inhibition curve with a large enough effect; inconclusive means small, poorly fitted or top-dose-only effect; inactive means flat fitted curve, though single readings scatter.
# What was measured:
# CRL-7250 = normal cell line; test: Cytotoxic Profiling of Annotated Libraries Using Quantitative High-Throughput Screening (AID 1296008); conditions: Five cell lines viability, CellTiter-Glo ATP luminescence, 48-72 h; max response: stronger effect = lower value
# Procedure, shortened: (§1)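 Cells exposed to compounds for 48 or 72 hr at 37 degrees Celsius. Viability read as ATP-coupled luminescence with CellTiter-Glo after 10 min at room temperature.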
# HEK293 = test: as above; conditions: Five cell lines viability, CellTiter-Glo ATP luminescence, 48-72 h; max response: stronger effect = lower value
# Procedure, shortened: as §1
# HaCat [1] = test: as above; conditions: Five cell lines viability, CellTiter-Glo ATP luminescence, 48-72 h; max response: stronger effect = lower value
# Procedure, shortened: as §1
# KB-3-1 = test: as above; conditions: Five cell lines viability, CellTiter-Glo ATP luminescence, 48-72 h; max response: stronger effect = lower value
# Procedure, shortened: as §1
# NIH3T3 = test: as above; conditions: Five cell lines viability, CellTiter-Glo ATP luminescence, 48-72 h; max response: stronger effect = lower value
# Procedure, shortened: as §1
# HEK293T = test: qHTS assay to identify novel small-molecules to repurpose for Merkel cell carcinoma treatment (AID 1296009); conditions: MCC and control cell lines, CellTiter-Glo viability, 72 h
# Procedure, shortened: (§2)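 Cells were incubated with compound for 72 hr at 37 degree celsius before CellTiter-Glo addition. Luminescence was normalized with no-cell wells as full cytotoxicity and DMSO as baseline.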
# MCC-13 = test: as above; conditions: MCC and control cell lines, CellTiter-Glo viability, 72 h; series mostly up to 46 µM
# Procedure, shortened: as §2
# MCC-26 = test: as above; conditions: MCC and control cell lines, CellTiter-Glo viability, 72 h; series mostly up to 46 µM
# Procedure, shortened: as §2
# MKL-1 = test: as above; conditions: MCC and control cell lines, CellTiter-Glo viability, 72 h; series mostly up to 46 µM
# Procedure, shortened: as §2
# HACAT [2] = test: as above; conditions: MCC and control cell lines, CellTiter-Glo viability, 72 h
# Procedure, shortened: as §2
# [3] = at 44.8 µM (top of the series) unless noted
# Further: nearly all actives have a fitted effect of over 60% in size.
# Potency means the concentration at half of the fitted maximal effect.
smiles,measurement,setting,value
CCCOc1ccc(C(=O)OCCN(CC)CC)cc1N,max response,CRL-7250,-2.34% (inactive) and -3.98% (inactive)
same,max response,HEK293,-0.795% (inactive)
same,outcome,HEK293,inactive
same,max response,HaCat [1],-1.58% (inactive) and 2.22% (inactive)
same,max response,KB-3-1,-2.47% (inactive) and 5.78% (inactive)
same,outcome,NIH3T3,inactive
same,outcome,HEK293T; [3],inactive
same,Potency,MCC-13,inactive
same,Potency,MCC-26,inactive
same,Potency,MKL-1,inactive
O=P(O)(O)C(O)(Cc1cccnc1)P(=O)(O)O,max response,CRL-7250,-3.74% (inactive) and -13.5% (inactive) and 3.83% (inactive)
same,max response,HEK293,-6.47% (inactive) and -0.4% (inactive)
same,outcome,HEK293,inactive
same,max response,HaCat [1],-18.6% (inactive)
same,outcome,HaCat [1],inactive
same,max response,KB-3-1,16.5% (inactive) and 4.21% (inactive) and 6.74% (inactive)
same,max response,NIH3T3,-4.1% (inactive) and 0.573% (inactive)
same,outcome,NIH3T3,inactive
same,outcome,HACAT [2]; at 4.96 µM (top of the series),inactive
same,outcome,HACAT [2]; at 44.8 µM (top of the series),inactive
same,outcome,HEK293T; [3],inactive
same,Potency,MCC-13,inactive
same,Potency,MCC-26,inactive
same,Potency,MKL-1,inactive
CCN[C@H]1C[C@H](C)S(=O)(=O)c2sc(S(N)(=O)=O)cc21,max response,CRL-7250,-1.48% (inactive) and 1.03% (inactive)
same,max response,HEK293,-5.09% (inactive)
same,outcome,HEK293,inactive
same,max response,HaCat [1],-6.44% (inactive)
same,outcome,HaCat [1],inactive
same,max response,KB-3-1,1.27% (inactive) and -0.756% (inactive)
same,max response,NIH3T3,0.236% (inactive) and 2.34% (inactive)
same,outcome,HACAT [2]; [3],inactive
same,outcome,HEK293T; [3],inactive
same,Potency,MCC-13,inactive
same,Potency,MCC-26,inactive
same,Potency,MKL-1,inactive
CCOCC(O)COc1ccc(NC(=O)CC[S+](C)C)cc1 (stereo unspecified),max response,CRL-7250,-11.9% (inactive) and -0.62% (inactive)
same,max response,HEK293,-1.76% (inactive) and 3.69% (inactive)
same,max response,HaCat [1],4.61% (inactive)
same,outcome,HaCat [1],inactive
same,max response,KB-3-1,-5.04% (inactive)
same,outcome,KB-3-1,inactive
same,max response,NIH3T3,4.96% (inactive) and 4.72% (inactive)
same,outcome,HACAT [2]; [3],inactive
same,Potency,MCC-13,inactive
same,Potency,MCC-26,inactive
same,Potency,MKL-1,inactive
COc1ccc(-c2ccc3cc(C(=O)O)ccc3c2)cc1C12CC3CC(CC(C3)C1)C2,max response,CRL-7250,1.82% (inactive) and 2% (inactive)
same,max response,HEK293,3.2% (inactive)
same,max response,HaCat [1],-4.15% (inactive)
same,outcome,HaCat [1],inactive
same,max response,KB-3-1,-1.55% (inactive)
same,outcome,KB-3-1,inactive
same,max response,NIH3T3,4.1% (inactive)
same,outcome,NIH3T3,inactive
same,outcome,HACAT [2]; [3],inactive
same,Potency,MCC-13,inactive
same,Potency,MCC-26,inactive
same,Potency,MKL-1,inactive
N[C@@H](C(=O)N[C@@H]1C(=O)N2C(C(=O)O)=C(Cl)CS[C@H]12)c1ccccc1,outcome,HACAT [2]; at 9.27 µM (top of the series),inactive
same,outcome,HACAT [2]; at 44.8 µM (top of the series),inactive
same,outcome,HEK293T; at 9.27 µM (top of the series),inactive
same,outcome,HEK293T; at 44.8 µM (top of the series),inactive
O=c1oc2c(O)c(O)cc3c(=O)oc4c(O)c(O)cc1c4c23,outcome,HEK293T; at 17.4 µM (top of the series),inactive
same,outcome,HEK293T; at 44.8 µM (top of the series),inactive
COc1nc(N)nc2c1ncn2[C@@H]1O[C@H](CO)[C@@H](O)[C@@H]1O,outcome,HEK293T; [3],inactive
O=C(O)c1cn(C2CC2)c2cc(N3CCNCC3)c(F)cc2c1=O,outcome,HEK293T; [3],inactive
C[C@@H](NCCCc1cccc(C(F)(F)F)c1)c1cccc2ccccc12,outcome,CRL-7250,inactive
same,max response,HaCat [1],-15.9% (inactive)
same,max response,KB-3-1,5.7% (inactive)
same,Potency,NIH3T3,18.8 µM (active)
same,outcome,NIH3T3,inactive
same,Potency,MCC-13,inactive
same,Potency,MCC-26,inactive and 29.9 µM (active)
same,Potency,MKL-1,inactive
COc1cc(NCc2ccc3nc(N)nc(N)c3c2C)cc(OC)c1OC,Potency,HEK293,4.18 µM (active) and 53.1 nM (active)
same,Potency,HaCat [1],1.06 µM (active)
same,Potency,KB-3-1,3.32 µM (active) and 326 nM (active)
same,Potency,NIH3T3,3.72 µM (active) and 66.8 nM (active)
same,Potency,MCC-13,inactive
same,Potency,MCC-26,inactive
same,Potency,MKL-1,29.6 µM (active)
O=C(O)c1ccc(-n2nc(-c3ccccc3O)nc2-c2ccccc2O)cc1,max response,HaCat [1],2.92% (inactive)
same,outcome,HaCat [1],inactive
same,outcome,HACAT [2]; [3],inactive
same,Potency,MCC-13,inactive
same,Potency,MCC-26,inactive
CC(=O)Oc1ccccc1C(=O)Nc1ncc([N+](=O)[O-])s1,max response,HEK293,-13.9% (inactive)
same,outcome,HaCat [1],inactive
same,max response,KB-3-1,-5.17% (inactive) and -18.8% (inactive)
same,outcome,NIH3T3,inactive
same,outcome,HACAT [2]; at 44.8 µM (top of the series),inactive
same,outcome,HACAT [2]; at 92 µM (top of the series),inactive
same,Potency,MCC-13,inactive
same,Potency,MCC-26,inactive
same,Potency,MKL-1,inactive
NC(=O)c1cccnc1,outcome,HACAT [2]; [3],inactive
same,outcome,HEK293T; [3],inactive
same,Potency,MCC-13,inactive
same,Potency,MCC-26,inactive
same,Potency,MKL-1,inactive
